From PubChem BioAssay
Only some compounds are listed: those with a hit (about 1.7% of all), similar ones and a draw of the others.
RGS4 inh – inhibitors of human regulator of G protein signaling 4. P49798. Transcreener GDP fluorescence polarization, RGS4-accelerated GTP hydrolysis. Potency, µM (highest dose often 114 µM), for inactives: at the top dose activity change, negative = inhibition, most hits filed as inhibitors. 390,000 compounds, 0.039% hits. AID 504845; note: % is set by controls: 0 for no effect and ±100 for the full control effect; nearly all actives have a fitted effect of over 75% in size
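MLSMR compounds (23 nl, pin-transferred) preincubated 10 min at room temperature with a 500nM (2x) first reagent, then RGS4 at 900nM (2x) plus Transcreener GDP mix added; fluorescence polarization (620/688 nm) read before and after 90 min at 30 °C.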
PTHR1 ag – PTHR1 (human) receptor agonism | Q03431 | HEK293 GP2 PTHR1 cells, GloSensor cAMP luminescence, 1 h | Potency, µM (series often up to 115 µM), for the others: top-dose activation, usual class: activators | 410,000 compounds, 0.075% hits | AID 743266; note: nearly all actives have a fitted effect of over 55% in size
Target sequence (Q03431 whole entry, looked up): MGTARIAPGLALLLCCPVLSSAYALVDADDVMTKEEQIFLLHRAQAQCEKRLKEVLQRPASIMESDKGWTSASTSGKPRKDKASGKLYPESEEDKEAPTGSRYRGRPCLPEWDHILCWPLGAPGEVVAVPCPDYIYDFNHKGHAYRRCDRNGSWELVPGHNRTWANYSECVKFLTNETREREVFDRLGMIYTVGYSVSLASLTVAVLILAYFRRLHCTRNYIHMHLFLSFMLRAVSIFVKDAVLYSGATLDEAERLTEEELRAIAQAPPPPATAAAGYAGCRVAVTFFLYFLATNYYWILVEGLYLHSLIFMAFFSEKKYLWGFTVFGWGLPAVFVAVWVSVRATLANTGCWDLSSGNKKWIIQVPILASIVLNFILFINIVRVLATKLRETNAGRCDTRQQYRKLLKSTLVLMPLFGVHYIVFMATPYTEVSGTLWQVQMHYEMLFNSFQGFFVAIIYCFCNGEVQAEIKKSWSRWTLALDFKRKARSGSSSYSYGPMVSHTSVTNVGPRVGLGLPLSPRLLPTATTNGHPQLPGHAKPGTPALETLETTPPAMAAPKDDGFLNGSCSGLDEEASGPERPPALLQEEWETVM
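HEK-293-derived GP2 cells expressing PTHR1 and a GloSensor cAMP reporter, 3,000/well, plated overnight, given luciferin plus IBMX (each 0.5 mM as added) for 1 h at 37 °C, then compound for 1 h at 37 °C. Luminescence was read after 15 min at room temperature.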
HEK293 tox – cytotoxicity in counter-screen for GLP-1R inverse agonists. HEK293 cAMP-luciferase reporter cells, luminescence, 24 h. Potency, µM (titrated, usually from 38.3 µM), without a hit: at the highest dose activity change, negative = inhibition, usual class: inhibitors. 410,000 compounds, 0.13% hits. AID 624418;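 note: loss of luciferase light is scored as toxicity; % is set by controls: 0 for no effect and ±100 for the full control effect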
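Seeding density was 200 cells/uL; after overnight-length (12 h) culture, 23 nL compounds went on for 24 h at 37 °C. Readout used a luciferase detection reagent, luminescence taken after 12 min at room temperature.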
GLP-1R inv ag – GLP-1 receptor (human) inverse agonism; P43220; HEK293 GLP-1R CRE-luciferase, luminescence, 24 h; GLP-1R form is constitutively active; Potency, µM (series often up to 38.3 µM), for the others: at the top dose activity change, negative = inhibition, usual class: inhibitors; 410,000 compounds, 1.6% hits; AID 624417; note: % is set by controls: 0 for no effect and ±100 for the full control effect; nearly all actives have a fitted effect of over 55% in size
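Inverse agonists were sought by their lowering of basal cAMP reporter luciferase output in HEK293 cells stably carrying constitutively active human GLP-1R, after 24 h compound treatment.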
GLP1R ag – agonists of human GLP-1 receptor; Potency, µM (top dose mostly 45.6 µM), without a hit: at the top dose activation, usual class: activators; 380,000 compounds, 0.007% hits; HEK293 GLP-1R CRE-luciferase, luminescence, 4-6 h; cells express a hypersensitive GLP-1R form; P43220; note: % of control where 0% means no effect
* marks the source's active call; other numbers are inactive results; i = inactive; u = inconclusive; x = no result shown; [ ] = dose if it differs, or a comment. Calls come from the whole dose curve; as a rule, active = well fitted curve in the direction sought with a large enough effect; inconclusive = small, poorly fitted or top-dose-only effect, or another doubt; inactive = no such curve, though single readings can be large; an effect the other way counts as inactive or inconclusive. Potency is the fitted concentration of half-maximal effect.

SMILES	RGS4 inh	PTHR1 ag	HEK293 tox	GLP-1R inv ag	GLP1R ag
COc1ccc(NC(=O)C2(C)Cc3c(-c4cccc(NC(C)=O)c4)ccnc3O2)cn1 (stereo not given)	x	-51%	u	1.1µM*	24%
Cc1ccc2nc(Cl)c3cc(C(=O)N4CCCC(C)C4)sc3c2c1 (stereo not given)	-7%	-10%	-7%	-7%	x
COc1ccc(Cl)cc1NC(=O)Cn1ccn(-c2cc(C)cc(C)c2)c(=O)c1=O	7%	-18%	-7%	u	x
CCOC(=O)CC1(NC(=O)c2cc(COc3ccc(F)c(F)c3)on2)CCCCC1	31%	-35%	6%	10µM*	17%
O=C1/C(=C\c2ccc(Cl)c(Cl)c2)CN(C(=O)CCN2CCOCC2)C/C1=C/c1ccc(Cl)c(Cl)c1	-109%	-42%	2.8µM*	u	-14%
CCCCN(CCCNC(=O)c1ccc2c(c1)NC(=O)CN2C)c1ccccc1	x	-54%	-1%	2.8µM*	-8%
CCCCCC(=O)N1C[C@H](O)[C@@H](n2cc(-c3ccc(F)cc3)nn2)C[C@@H]1c1ccc(C)cc1	x	-29%	-17%	10µM*	13%
Cc1cccc(NC(=S)NCc2ccccn2)c1	-20%	i	u	u	0%
Cc1ccc(NC(=O)COC(=O)c2c(-c3ccccc3)noc2C)cc1	-6%	-43%	-9%	10µM*	11%
COc1ccccc1Cc1c(C2CCCCC2)nc2ccc(Cl)cn12	x	-11%	u	3.5µM*	-3%
CCc1ccc(NC(=O)CN2C(=O)C(c3ccc(Cl)cc3)=NC23CCCCC3)cc1	-22%	-23%	-9%	11µM*	x
CC1(c2nnnn2-c2ccc3c(c2)OCCO3)CCC(=O)N1Cc1cccc(C(F)(F)F)c1 (stereo not given)	x	-5%	0%	0%	3%
Nc1ccccc1C(=O)NCC1(c2ccccc2)CCCC1	-13%	-23%	0%	3.2µM*	-4%
O=C(C1COc2ccccc2O1)N1CCN(Cc2ccc(Br)cc2F)CC1 (stereo not given)	-22%	-92%	7%	11µM*	7%
Cc1cc(-c2nnc(SCC(=O)Nc3ccccc3C(F)(F)F)o2)c(C)n1-c1ccccc1	-28%	-4%	-5%	0.89µM*	-22%
O=C(CCl)Nc1ccc(-c2ccccc2)cc1	-34%[56.9 µM]	-28%	u	10µM*	-4%
Cc1ccc(C)c(N2CCN(C(=O)c3ccc4c(=O)n5c(nc4c3)CCCCC5)CC2)c1	-9%	-82%	-11%	1.8µM*	-4%
O=c1c2ccccc2c(-c2n[nH]c(=S)o2)nn1Cc1ccccc1	-48%[56.9 µM]	-36%	0%	30%	1%
O=C(NCC(c1ccco1)N1CCCC1)c1cc2cc(Cl)ccc2o1 (stereo not given)	-29%	-12%	11%	10µM*	14%
COc1cccc(CNC(=O)C2CCN(C(=O)N3CCOc4ccc(Cl)cc43)CC2)c1OC	8%	u	1%	-18%	x
CN(Cc1ccccc1)CC(O)COc1ccc(CNCc2ccc(Cl)s2)cc1 (stereo not given)	-7%	i	-33%	4.5µM*	26%
O=C(NCc1cccnc1)c1nn(-c2ccccc2F)nc1CO	19%	-10%	2%	7%	x
CN=C(Nc1cc(Cl)ccc1Cl)SC1CC(=O)N(c2ccc(C(=O)OC)cc2)C1=O (stereo not given)	-3%	-16%[57.5 µM]	-22%	4µM*	-4%
CCn1cc(C(=O)NCCc2ccc(OC)c(OC)c2)c(=O)c2cc(S(=O)(=O)N3CCC(C)CC3)ccc21	-4%	-50%	-2%	33%	5%
Cc1ccc(NC(=O)CSc2ccccc2)cc1S(=O)(=O)N1CCCCC1	-22%	i	-6%	7.9µM*	0%
SMILES	RGS4 inh	PTHR1 ag	HEK293 tox	GLP-1R inv ag	GLP1R ag
CCOC(=O)CNC(c1ccccc1)c1cc(Br)ccc1NC(=O)c1cccc(Cl)c1 (stereo not given)	-16%	i	1%	8.9µM*	x
CSc1cccc(CN2CCCC(CO)(Cc3cccc(Cl)c3)C2)c1 (stereo not given)	22%	i	-14%	u	12%
CCOC(=O)c1[nH]c(C)c(CCC(=O)Nc2cccc(C(F)(F)F)c2)c1C	21%	-5%	-13%	u	x
O=[N+]([O-])c1cc(C(F)(F)F)ccc1NCCCCNS(=O)(=O)c1ccc(Cl)cc1	-8%	-90%	-2%[1.53 µM]	11%	3%
FC(F)(F)c1nc2ccccc2nc1N/N=C\c1ccccc1	21%	-5%	8.9µM*	u	2%
C=C(C)CNC(=S)N=Nc1c(O)[nH]c2ccc([N+](=O)[O-])cc12	-34%	-6%	4.5µM*	-73%	10%
O=c1oc2ccccc2n1CCn1c2ccccc2c2nc3ccccc3nc21	14%	i	-8%	2%	-8%
Cc1c(CCNC(=O)c2ccc(Br)o2)sc2nc(-c3ccc(F)cc3)nn12	-7%	-90%	u	u	x
Cc1cc(C)c2nc(N(CCCN(C)C)C(=O)C3=COCCO3)sc2c1	-7%	-6%	u	4.5µM*	-9%
CCOC(=O)N1CCN(c2nc(-c3ccccc3)c3cc(C)ccc3n2)CC1	0%	-2%	56%	7%	8%
COc1cccc(/C=C/c2ccc3cccc(O)c3n2)c1OC	-1%	-79%	u	u	23%
COc1ccc(CN(C)C(=O)CNC(=O)c2sc3ccccc3c2Cl)c(OC)c1	x	-42%	2%	u	6%
C[C@H]1Cn2cnc(C(=O)Nc3cccc(Cl)c3)c2C(=O)N1	x	i	-3%	14%	-6%
COc1cccc(NC(=O)CN(C)C(=O)/C=C/c2cn(-c3ccccc3)nc2-c2ccc(C)cc2)c1	-23%	i	6%	2µM*	-7%
COCc1c(C(=O)N2CCN(Cc3ccc(C#N)cc3)CC2)oc2ccccc12	22%	-20%	-4%	-29%	20%
CC(C)(C)c1csc(NC(=O)c2ccncc2)n1	5%	-33%	7%	25%	2%
CC1(C(=O)NS(=O)(=O)c2ccc(C#N)cc2)CCN1C(=O)CCC1CCCC1 (stereo not given)	x	-22%	2%	-15%	-3%
COc1cccc(NC(=O)CCNC(=O)Cn2cnc3ccccc3c2=O)c1	15%	i	-1%	-5%	x
COC(=O)c1ccc(/C=N/OCC(=O)NC2CCCCCCC2)cc1	-12%	i	-3%	13µM*	9%
N#Cc1ccccc1NCC(=O)N1CCN(S(=O)(=O)c2ccccc2)CC1	-2%	-9%	20%	2%	-2%
